Experimental data: PubChem BioAssay (NCATS)
Records with an inconclusive call do not appear. Values without a mark were called inactive. Active and inactive are the calls of the source. Calls come from the whole dose curve; as a rule, active = well fitted inhibition curve with a large enough effect; inconclusive = small, poorly fitted or top-dose-only effect; inactive = flat fitted curve, though single readings scatter.

target: Phospholipid hydroperoxide glutathione peroxidase GPX4 (Homo sapiens) (UniProt P36969); test: Primary qHTS Assay for Inhibitors of Recombinant Selenoprotein Glutathione Peroxidase 4 (GPX4) (AID 1845192); details: recombinant GPX4, GR-coupled NADPH fluorescence, 15 min; series mostly up to 50 µM; activity change, negative = inhibition: at the top concentration; note: nearly all actives have a fitted effect of over 65% in size
Sequence (P36969 whole entry, looked up): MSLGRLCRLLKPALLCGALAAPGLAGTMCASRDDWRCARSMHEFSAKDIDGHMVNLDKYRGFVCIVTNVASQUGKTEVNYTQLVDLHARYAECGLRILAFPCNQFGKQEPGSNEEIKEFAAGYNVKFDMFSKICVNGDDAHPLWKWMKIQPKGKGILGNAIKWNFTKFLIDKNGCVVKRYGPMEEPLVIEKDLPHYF
Procedure, shortened: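 qHTS, GR-coupled: GPX4 200 nM + cpd 30 min RT → GSH 1 mM, NADPH 0.5 mM, GR 100 nM → CHP 0.5 mM start; fluor 340/450 at t0 and t15 min; no-enzyme wells as control.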
% is set by controls: 0 for no effect and ±100 for the full control effect.

Compound	activity change, negative = inhibition	outcome
CC(C)CC(=O)O[C@@H]1OC=C(CO[C@@H]2O[C@H](CO)[C@@H](O)[C@H](O)[C@H]2O)[C@H]2[C@@H]3O[C@H]3[C@@](O)(CO)[C@@H]12	1.28% [at 27.8 µM]	
C/C=C/C=C/C=C/C(=O)OC1C=C(C=O)C(O)(C(=O)O)C2(C)CCCC(C)(C)C12 (stereo unspecified)	-10.8% [at 27.8 µM]	
CC(CCC1(O)OC2CC3C4CCC5CC(O[C@@H]6O[C@H](CO)[C@@H](O)[C@H](O)[C@H]6O[C@@H]6O[C@@H](C)[C@H](O)[C@@H](O)[C@H]6O)C(O)CC5(C)C4CCC3(C)C2C1C)CO[C@@H]1O[C@H](CO)[C@@H](O)[C@H](O)[C@H]1O (stereo partly specified)	-6.68% [at 15.3 µM]	
Cc1nc(Nc2n[nH]c3c2CN(C(=O)NC(CN(C)C)c2ccccc2)C3(C)C)c2sccc2n1 (stereo unspecified)		inactive
CC(=O)OCC1(O)CCC2C(COC3OC(CO)C(O)C(O)C3OC(=O)/C=C/c3ccc(O)cc3)=COC(OC(=O)CC(C)C)C21 (stereo unspecified)	-6.27% [at 15.3 µM]	
CC1=CC(=O)[C@H]2C(C)(C)CCC[C@]2(C)[C@@]1(O)CO		inactive
CC1CCC2C(C)(C)[C@@H](O)CC[C@]2(C)C12Cc1c(O)cc3c(c1O2)CN(C(CCC(=O)O)C(=O)O)C3=O (stereo partly specified)	-4.21% [at 27.8 µM]	
CCCC(=O)NCCc1csc(-c2ccc(Cl)cc2)n1	-7.85%	
C[C@@H]1CCC/C=C/[C@H]2CC(=O)C[C@@H]2[C@@H](O)/C=C/C(=O)O1	-10.3%	
CC1(C)CCC2(C(=O)OC3OCC(O)C(O)C3O)CCC3(C)C(=CCC4C5(C)CC(O)C(OC6OC(COC7OCC(O)C(O)C7O)C(O)C(O)C6O)C(C)(C)C5CCC43C)C2C1 (stereo unspecified)	-5.06% [at 15.3 µM]	
CC(C)=CC/C=C(\C)[C@H]1CC[C@]2(C)[C@@H]1[C@H](O)C[C@@H]1[C@@]3(C)CC[C@H](O)C(C)(C)[C@@H]3[C@@H](O[C@@H]3O[C@H](CO)[C@@H](O)[C@H](O)[C@H]3O)C[C@]12C	-20.2%	
